# Data as given in ChEMBL document CHEMBL4513216, “Probing the Open Global Health Chemical Diversity Library for Multistage-Active Starting Points for Next-Generation Antimalarials” (ACS Infect Dis, 2020).
# Screen size: about 69,000 compounds; about 8,600 (12%) showed an effect of 50% or more. The sample holds strong results, similar compounds and a random draw of the others, so the mix is not that of the screen.
# Tested on: Plasmodium berghei
# Test: Screen against P. berghei liver stage (PbLuc), transformed with Luciferase, at 10uM
# Type: functional, HepG2
# Settings: tested at 10 uM
row,Compound,INHIBITION [%]
1,CCc1noc(C(C)N2CCN(S(=O)(=O)N3CCCC3)CC2)n1 (configuration not stated),-11.4
2,CCc1ccc(C(O)CN2CCN(c3cccc(OC)c3)CC2)cc1 (configuration not stated),54
3,CCn1ncc(CNC(=O)c2cn(CCC3CCCCN3)nn2)c1C (configuration not stated),83.8
4,CCc1noc(C(C)N2CCN(C(=O)CN3CCOCC3)CC2)n1 (configuration not stated),-25.8
5,Cc1cnc(C(=O)N2Cc3ccccc3OC3(CCOCC3)C2)cn1,-6.92
6,CCN(CC1CCOC1)C(=O)c1cnc2onc(C)c2c1 (configuration not stated),34.15
7,Cc1nc(-c2ccsc2)ccc1C(=O)NCCCN1CCOCC1,25.315
8,COCCN(Cc1cccnc1)S(=O)(=O)c1cccc(F)c1F,29.4
9,Cc1nc(CN(C)C2CCN(Cc3c(C)noc3C)C2)no1 (configuration not stated),21.5
10,COCCCNc1ncc(-c2cccc(F)c2)c(-c2nccn2C)n1,13.7
11,CSCCNc1ccc(C(=O)N(C)Cc2ccc3ccccc3n2)cn1,56.1
12,CSc1nc2ccsc2c(=O)n1CC(=O)N(C)c1ccccc1,36.8
13,Cc1cc(C2CCCN2S(=O)(=O)c2cnn(C)c2)on1 (configuration not stated),-9.8
14,N#CC1Sc2nnc(-c3ccccc3F)n2N=C1N (configuration not stated),11.6
15,CCC(=O)c1ccc(OCC(=O)NCC2CC(CC)=NO2)cc1 (configuration not stated),52.6
16,Cn1cc(S(=O)(=O)N2CCCC2Cn2ccnc2)cc1C(N)=O (configuration not stated),39.9
17,CN1CC(c2ccccc2)CC2(CCN(C(=O)c3cccnn3)CC2)C1 (configuration not stated),81.2
18,Nc1nc(CNc2ncnc3c2CCN(Cc2ccoc2)CC3)cs1,51.8
19,CC(=O)N1C[C@@H](c2ccsc2)[C@@H]2CN(Cc3cccc(Cl)c3)CC[C@@H]21,65.5
20,NC(=O)c1cccc(-c2cnc(C3CCCNC3)cn2)c1 (configuration not stated),34.3
21,O=C(NCC1CC1)[C@H]1C[C@@H]2CCN(Cc3nccs3)C[C@@H]2O1,25
22,c1csc(CN2CCCn3cnc(COCC4CC4)c3C2)n1,37.8

row,Compound,INHIBITION [%]
1,CN(C)C(=O)CC1CC2(CCN(CC3CC3)CC2)Oc2ccccc21 (configuration not stated),-51.6
2,Cc1nn(C)c(C)c1CNCc1cccnc1N1CCOCC1,22.5
3,Cc1cncc(C(=O)N2Cc3ccccc3C3(CCN(C)CC3)C2)c1,39.2
4,COCCN1CCC(CN(CC2CCCO2)C(=O)CNC(C)=O)CC1 (configuration not stated),50.2
5,c1ccc(Cn2ccnc2CNCC2CCCN2c2cccnn2)cc1 (configuration not stated),4.71
6,CC(=O)NCCNC(=O)c1cc(COc2ccccc2)[nH]n1,-3.83
7,CCOc1ccc(Cl)c(C(=O)N2CCN(c3ccncc3)CC2)n1,10
8,O=C1N(CC2CC2)C(c2cncs2)NC12CCCC2 (configuration not stated),49
9,Cc1ccc(NC(C)(C)c2nnnn2-c2ccc(Cl)cc2)c(C)c1,81.1
10,COc1ncccc1C(=O)N1CC[C@H]2C[C@@H](c3noc(C)n3)O[C@@H]2C1,15.4
11,CS(=O)(=O)c1cccc(C(N)c2ccccc2)c1 (configuration not stated),-19.4
12,CN1C(=O)CC2(CCN(S(=O)(=O)N(C)C)CC2)c2ccccc21,27.5
13,CCN1CCCC(CNC(=O)C2(c3cc(C)cc(C)c3)CCC2)C1 (configuration not stated),51.1
14,CN(C)C(=O)NC[C@@H]1OC[C@H]2CN(Cc3cccc(F)c3)CC[C@H]21,69.6
15,CN(C)CCN1CCCC12CCN(C(=O)c1ccco1)CC2,-20.8
16,CNC(=O)[C@H]1C[C@@H]2CN(c3cc(OC)ncn3)C[C@@H]2N1C(C)C,55.6
17,CC(C)N1CCOC(CC(=O)N2CCCN(Cc3ccncc3)CC2)C1 (configuration not stated),58.5
18,NC(=O)C(NCCc1ccc(Cl)s1)c1ccccc1 (configuration not stated),-35.8
19,CN(Cc1ccccc1)C(=O)CCN1C[C@H](C2CC2)[C@@H](N(C)C)C1,14.9
20,CCc1cc(N2CCCC(CC)(C(=O)O)C2)nc(N2CCOCC2)n1 (configuration not stated),39.6
21,O=C1NCCCc2c1oc1ccc(O)c(CN3CCOCC3)c21,58.1
22,CCc1nc(CN2CCCC(N(C)Cc3cnc(C)cn3)C2)no1 (configuration not stated),24.3

row,Compound,INHIBITION [%]
1,Cc1nc(-c2ccc(C(=O)O)cc2)cc(C2CCCN(C(C)C)C2)n1 (configuration not stated),41.2
2,Cc1cc(C)c(S(=O)(=O)Nc2ccccc2CC(F)(F)F)cc1C(=O)O,15.9
3,O=C(NC1CC1)C(c1ccccc1)N1CCn2c(nnc2C2CC2)C1 (configuration not stated),6.05
4,COc1cccc(C(C(=O)O)N(C)Cc2ccc(C)o2)c1 (configuration not stated),46.7
5,CCc1ccccc1OCCN(C)C(=O)CCN1CCCO1,42.4
6,CC(=O)NCCNC(=O)N(C)Cc1ccc2c(c1)OCCO2,56.6
7,CCCn1ncc(C(=O)NC(C)c2c(C)nn(CC)c2C)c1C (configuration not stated),9.05
8,Cc1ccc(F)c(C(=O)Nc2c(C(N)=O)n[nH]c2C)c1,-18.3
9,O=C(Nc1cccnc1)[C@H]1C[C@@H]2CCN(c3nncs3)C[C@H]2O1,-13.2
10,Cc1nc(-c2cc(C(=O)NCCN3CCOCC3)c3ccccn23)cs1,-11.6
11,Cc1ccc(F)cc1S(=O)(=O)N1C[C@@H](C)[C@@](C)(O)C1,43.6
12,CCCS(=O)(=O)N1C[C@@H](c2nc(C)no2)C[C@H]2OCC[C@H]21,33
13,CCc1noc(C(C)N2CCN(Cc3noc(C4CC4)n3)CC2)n1 (configuration not stated),65.7
14,Cn1ccc2cc(CC3COCCN(C(=O)c4cccnc4)C3)ccc21 (configuration not stated),29.61
15,CS(=O)(=O)NC1CCc2c(ccc(=O)n2CC2CC2)C1 (configuration not stated),31.3
16,Cc1ccc(N2CCO[C@@H]3CN(Cc4cccc(C)n4)CC[C@@H]3C2)nn1,52.3
17,Cc1csc(NC(=O)C2(C)CN(C)CCO2)n1 (configuration not stated),12.235
18,CC1CC(=O)c2cc(C(=O)N3CCc4ccccc4C3)c(=O)[nH]c2C1 (configuration not stated),10.9
19,Cc1[nH]c2c(C)ccc(C)c2c1CC(=O)NC1CCCNC1=O (configuration not stated),35.7
20,Cc1cc(NC(=O)C(C)NCCn2cccn2)no1 (configuration not stated),58.9
21,Cn1nnc2c1CCN(C(=O)C1CC1)C2COCCN1CCCC1 (configuration not stated),-6.23
22,CNC(=O)C1CCC2(CCN(c3ncc(C)cn3)CC2)CO1 (configuration not stated),11.3

row,Compound,INHIBITION [%]
1,O=C(CCN1CCOCC1)NC1CCCN(CC2CCCCC2)C1 (configuration not stated),1.37
2,CCNC(=O)NC(=O)CNC1(c2noc(C)n2)CCCC1,43.8
3,Cc1nn(C)cc1C(=O)Nc1cccc(CN2CCC(CO)CC2)c1,44.2
4,O=C(c1cn[nH]c1)N1CCC2(CCCN(Cc3ccc(F)c(F)c3)C2)C1 (configuration not stated),25.8
5,Cc1cc(-c2nn(C)c(Cl)c2CN2CC[C@@](O)(C3CCC3)[C@H](C)C2)no1,33.9
6,C=C(C)CN1CCC(NC(=O)Nc2cc(C(N)=O)ccc2OC)CC1,32.5
7,N#Cc1nccnc1N1CCC(OCCCc2ccccc2)C1 (configuration not stated),72.3
8,CCOc1ncnc2c1CCN(S(=O)(=O)c1ccccc1)CC2,41.2
9,CCN1CCN(C(=O)c2cnc(Cc3c(Cl)cccc3Cl)nc2O)CC1,8.11
10,CCN1CC(C(=O)NCCc2csc(-c3ccncc3)n2)CCC1=O (configuration not stated),1.86
11,Cc1nc(N2CCN(c3ccccc3)CC2)c2c(n1)c(C)nn2C,25.1
12,CC(=O)N1CCc2c(nc(N(C)C)nc2N(C)CCO)C1,31.6
13,CCCc1noc(CS(=O)(=O)CC(=O)NC(C)CCC)n1 (configuration not stated),58.3
14,Cc1n[nH]c(C2CN(CCc3cccs3)CCO2)n1 (configuration not stated),35.3
15,Cc1cc(N2CCN(C(=O)c3cc(Cl)c[nH]3)CC2)nc(C(C)C)n1,24.6
16,COC(=O)CC1CCN(C(=O)c2ccc(-n3nnnc3C)cc2)CC1,27
17,Cc1nc(CN2CCCN(Cc3nccn3C(C)C)CC2)no1,29.7
18,CC(C)(C)OC(=O)NCCNC(=O)c1ccc(-c2ccco2)[nH]c1=O,7.12
19,Cc1cccc(CN(C(=O)CS(C)(=O)=O)C(C)C)c1,-12.9
20,Cc1nnc(NCCn2nc(C)c(Cl)c2C)o1,26.8
21,CN(C)C(=O)COCc1nnc2n1CCN(Cc1ccoc1)C2,45.8
22,CC1c2ncc(Cn3cncn3)n2CCN1CC1CCOCC1 (configuration not stated),-8.28

row,Compound,INHIBITION [%]
1,CC(C)c1noc(CCC(=O)Nc2cc(F)ccc2F)n1,34
2,Cc1cc(C)n(C2CCCN(C(=O)CCOc3cccc(F)c3)C2)n1 (configuration not stated),-25.9
3,CCc1nc(C#N)c(N2CCC(c3nc(-c4ccccc4)no3)CC2)o1,34.6
4,O=C(NCc1ccccn1)[C@]12COC[C@H]1CN(Cc1ccccc1F)C2,-13.2
5,O=C(c1ccccc1-c1ccccc1)N1C[C@@H]2CNC[C@]2(C(=O)O)C1,49.7
6,Cc1cc(C)nc(C2CCN(C(=O)CO)CC2)n1,26.65
7,CCc1cnc(N2CCC3(CCN(Cc4cccc(C)c4)C3=O)C2)nc1 (configuration not stated),60.5
8,O=C1NCCCCC1NCc1csc(-c2ccc(F)cc2)n1 (configuration not stated),-7.17
9,CC(=O)N1CCC(Cc2nccnc2-c2c(C)n[nH]c2C)C1 (configuration not stated),-14.1
10,COc1cccc(CCC2CCCN(C(C)=O)C2)c1 (configuration not stated),-10.9
11,N#Cc1ccccc1OCCN1CCC(C(=O)N2CCOCC2)CC1,70.3
12,Cc1cccc(COC2COC3(CCN(S(C)(=O)=O)CC3)C2)n1 (configuration not stated),44.2
13,CNC(=O)[C@H]1C[C@@H]2CN(C(=O)c3ccc(C)nc3)C[C@@H]2N1C(C)C,11.3
14,CC(C)N1CCC2(CC1)C[C@@H](O)[C@H](c1ccccc1)NC2=O,40
15,CNc1ccnc(NCCC(=O)Nc2ccccc2OC)n1,49.7
16,O=C(CO)N1CCCC(c2cc(C(F)(F)F)[nH]n2)C1 (configuration not stated),6.26
17,Oc1ccc([C@H]2Oc3cc(O)cc(O)c3C[C@@H]2O)cc1,7.5
18,Cc1ccc(C(=O)N2CCCC2c2nnc3n2CCCCC3)o1 (configuration not stated),8.47
19,COc1c(CNC(c2cccc(F)c2)c2nccn2C)c(C)nn1C (configuration not stated),-16.8
